Only a sample is shown. The true hit rate is not given.
B1: il2ra_site2_2erj_normal_mot_HHH_b1_04373_af2_000000118_0001_18_33_H_._HHH_b2_00961_af2_0001_0000900028_0000001_1 (protein)
chain: SSSSSDEEEVERRVRELLEEAEKVDLEEAYKLAVEALHLAAENRDPELLRLILEWVEKHSSSSSS
B2: il2ra_site2_3nfp_sap_15_mot_HHH_b1_02990_000000128_0001_41_58_H_._HHH_b1_03794_0001_0000400021_0000001_0_0001 (protein)
chain: SEAEEIIKLIAELLGTPPERVRERVEDAAEIVNRPPEEAAAYLLAQVALELGDPELEKEAKRLSR
B3: il2ra_site2_2erj_sap_28_mot_HHH_b1_08185_000000106_0001_41_55_H_._HHH_b2_03845_af2_0001_0001200037_0000001_0_0001 (protein)
chain: SSSSDEEEERLEELVERAERLLKEGNPEEAWEVLREAATLAWELGDEEIWSRLSKLTAEVASSSS
B4: il2ra_site1_1z92_normal_mot_54e474eed2d0515e81978198f0f96ec2_0001_000000202_0001_15_30_H_._8eb524b276bbb897fd8f0cca34c37a2d_0001_af2_0001_0000300018_0000001_0_a … (protein)
chain: DVEEEIEEALKELGVPPEEIKVVKRDFRLAREAGIPPEQVLRALINAARASGDEELTEALELVLK
B5: il2ra_site1_3nfp_normal_mot_e80b558ee5422d85aa46efdc370d0602_0001_af2_000000114_0001_54_65_H_._HEEHE_2247_0002_0000400019_0000001_0_af2pred_0001_af2pred (protein)
chain: DRQEILQEDAELISKVAGVTSVHVEVENGHVTVTVEADNRRARALLRILREAAKIAGLEVEITIE
B6: il2ra_site2_2erj_normal_mot_HHH_b1_02757_000000121_0001_41_57_H_._HHH_b1_02256_0001_0000700046_0000001_0_af2pred_0001_af2pred (protein)
chain: SSSSSSSVEEEVKELLEQAKHIPDIREALKVLEEADRLALENDNEELLELITRVLRELSSSSSSS
B7: il2ra_site2_2erj_normal_mot_HHH_b2_04744_000000294_0001_42_58_H_._HHH_b1_07967_af2_0001_0000500022_0000001_0 (protein)
chain: SSSSDEEERLEELLKELEELSRKRDFHRFAEVFSEILELVEENNDEEAALIAFRIMREHFGSSSS
B8: il2ra_site1_2b5i_normal_mot_f5ff40796168375b462bec8614a1db4a_0001_1_000000138_0001_53_65_H_._HHH_b2_01775_0001_0000500027_0000001_0_af2pred_dldesign_0_af2pred (protein)
chain: SSSSSSEKRELIQALIDEAKKEEDKRLAKRLLLLALRLARKHNDEELIAEIEALLKELESSSSSS
B9: il2ra_site2_2erj_sap_16_mot_HHH_b2_07792_af2_000000252_0001_18_34_H_._HHH_b1_07975_af2_0001_0000200006_0000001_0_0001 (protein)
chain: SSSSSDTEEEVEELLEQAKRITDLREVYRLAVEALHLAARVQDPELQRLVAEVVEELSRSSSSSS
B10: il2ra_site2_2erj_sap_19_mot_HHH_b2_01275_af2_000000073_0001_23_39_H_._HHH_b1_01063_af2_0001_0000200019_0000001_0_0001 (protein)
chain: SSSSDKLRELYELAVEVLRAVARGDEEEAERLLEEAKELAEELDSPNAREALENNKRLLKSSSSS
B11: il2ra_site2_2erj_sap_14_mot_HHH_b2_01204_af2_000000056_0001_19_34_H_._HHH_b2_03878_0001_0000200011_0000001_0_0001 (protein)
chain: SSSSDWLHELYELASEITRLLAEGDPEEARRLLEELEELAEENDSPNAEEIVERLEKKIESSSSS
B12: il2ra_site1_2b5i_sap_14_mot_HHH_b2_01684_af2_000000128_0001_1_17_H_._HHH_b1_05605_0001_0000200010_0000001_0_0001_af2pred_dldesign_0_af2pred (protein)
chain: SSSSSSSSDRRALLEEANKAFQAGDVEALEALLERAEAAGWEKVARTIRKAIEALLESSSSSSSS
B13: il2ra_site1_2b5i_sap_9_mot_HHH_b2_02740_000000236_0001_1_21_H_._HHH_b1_02398_0001_0000300016_0000001_0_0001 (protein)
chain: SSSSDDELFHEIDELFREASRLFLNGNPEEAEKVLEKAIRLAEEGGDESTAEDLRRFLELLSSSS
B14: il2ra_site2_3nfp_sap_25_mot_HHH_b2_06150_000000217_0001_39_53_H_._HHH_b2_05014_af2_0001_0000300011_0000001_0_0001 (protein)
chain: DEVSEVIWRLREEGDPELAFLLFAVRADVLYKHDPELEEELEKLIELAERDPEKAKELAEELLRR
B15: il2ra_site2_2erj_normal_mot_HHH_b2_01353_af2_000000049_0001_23_39_H_._HHH_b1_04436_af2_0001_0000200013_0000001_0 (protein)
chain: SSSSDEIEELLEKAKELLEKGNPEEAEEVLRRASVAAFENRDHEAFAEIAELLRIVAELEASSSS
B16: il2ra_site1_1z92_sap_28_mot_HHH_b1_00661_af2_000000033_0001_38_50_H_._HHH_b2_00267_af2_0001_0000300009_0000001_0_0001_af2pred_0001_af2pred_1 (protein)
chain: PEELAEQAEELLKNGNPEEAEKVLRELAKELGNEEVFERDLEHAERNLGNPEQALLSLIKALSFV
B17: il2ra_site1_1z92_sap_12_mot_HHH_b2_04974_000000012_0001_1_17_H_._HHH_b1_06150_af2_0001_0000300041_0000001_0_0001_af2pred_dldesign_0_af2pred (protein)
chain: SSSSSSPYQRARDLILEINKARQAGDTEKFDELLAELEKLAKELESNTLLRFIEHARKELSSSSS
B18: il2ra_site2_2erj_normal_mot_HHH_b2_06912_000000039_0001_38_52_H_._HHH_b2_01292_0001_0000100004_0000001_0 (protein)
chain: SSSSSDKEESEKLAEEAHELILRNPERVEEIVEEFRRELEELNDPIAVRYLELVRRDVNSSSSSS
B19: il2ra_site2_3nfp_sap_24_mot_HHH_b1_03818_000000217_0001_1_20_H_._HHH_b1_04518_af2_0001_0000400014_0000001_0_0001 (protein)
chain: SEKDLIEMSLEMIKAHALLHGNEEVQEIVEELERLLEEAKRKNDEELREEVAERAAELIERVLES
B20: il2ra_site2_2erj_normal_mot_HHH_b2_00494_000000216_0001_41_54_H_._HHH_b1_07802_af2_0001_0000300011_0000001_0 (protein)
chain: SSSSNEELRRLYELADEALRLITEGNPEEAEKVLEEARELAERLNSENAREVVEFLEELLESSSS
B21: il2ra_site2_2erj_sap_21_mot_HHH_b2_00938_af2_000000099_0001_43_55_H_._HHH_b1_03152_af2_0001_0000100003_0000001_0_0001 (protein)
chain: SSSSLHEAFEIAVEAAAKISRLHREGNDEEAKRVFEEARERLEELGTENAREHLEHLFKALSSSS
B22: il2ra_site2_3nfp_normal_mot_HHH_b1_00660_af2_000000090_0001_40_57_H_._HHH_b1_02730_0001_0001000022_0000001_0 (protein)
chain: SSSSSDEEVRELLEQLRELIEKNDEEEFERLSREITNLAYELNNFELFALVQELRARFISSSSSS
B23: il2ra_site2_3nfp_normal_mot_HHH_b2_04451_000000238_0001_21_37_H_._HHH_b2_04195_af2_0001_0000200011_0000001_0 (protein)
chain: SSSSSEEEEVRELLEQARELLERGDPYEALELLAEASEIAAKLNNEELARLILELFEKVQKSSSS
B24: il2ra_site2_3nfp_normal_mot_HHH_b2_08209_000000146_0001_1_18_H_._HHH_b1_00160_0001_0000200018_0000001_0 (protein)
chain: SSSSSTEEERERVEELLEEAKEITDPEERKELLAEATQIAYEANDFELFALVADVVFELLSSSSS

target: il2ra, P01589; assay: yeast display titration
Sequence (P01589 whole entry): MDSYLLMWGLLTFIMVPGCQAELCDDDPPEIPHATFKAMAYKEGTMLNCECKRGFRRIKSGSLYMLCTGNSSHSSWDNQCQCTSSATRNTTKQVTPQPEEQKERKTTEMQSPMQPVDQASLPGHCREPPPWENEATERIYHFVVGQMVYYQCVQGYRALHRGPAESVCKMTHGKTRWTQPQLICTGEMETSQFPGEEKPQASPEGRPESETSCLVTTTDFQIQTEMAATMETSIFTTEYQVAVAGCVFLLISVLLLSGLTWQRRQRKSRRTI

Apparent Kd, inactive:
B1 no binding seen, B2 no binding seen, B3 no binding seen, B4 no binding seen, B5 no binding seen, B6 no binding seen, B7 no binding seen, B8 no binding seen, B9 no binding seen, B10 no binding seen, B11 no binding seen, B12 no binding seen, B13 no binding seen, B14 no binding seen, B15 no binding seen, B16 no binding seen, B17 no binding seen, B18 no binding seen, B19 no binding seen, B20 no binding seen, B21 no binding seen, B22 no binding seen, B23 no binding seen, B24 no binding seen

Reference: PMC10163288
